Where “and” joins values, the source holds several entries; their conditions need not be identical. Identical values can stand only once. For part of these data: Measured potencies and affinities stand elsewhere. The source holds several records for some structures; these can differ, active in one and inactive in another. Calls of active or inactive are those of the source. Unless noted, the rule behind the calls is not given here.

A short description of experiment [1]: antimalarial activity against Dd2 strain (AID 2302;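 active = growth inhibition above 50% at the single 2 µM test dose, taken to imply half-maximal potency below 2 µM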;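 note: 0% = DMSO untreated growth and 100% = chloroquine plus artemisinin killed control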). The note with it: P. falciparum Dd2 in RBCs, LDH growth readout, 72 h; at 2 µM; stronger effect = higher value.
Experiment [2] in a line: human hepatoma cell viability loss – ATP luminescence, cytotoxicity control for P. falciparum antimalarial project, primary screen (AID 2303;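 active = inhibition above 50%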;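 note: 0% = DMSO wells and 100% = digitonin-killed cells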). The conditions noted are these: HepG2 viability, 24-48 h, at 10 µM, stronger effect = higher value.
Experiment [3] concerns the target L-lactate dehydrogenase (Plasmodium falciparum (isolate CDC / Honduras)) (UniProt Q27743). Kind of experiment: PfLDH activity inhibition – cell lysate, 3D7 strain, counter-screen for P. falciparum growth inhibition project (AID 2304).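 Note: 0% = vehicle and 100% = reference inhibitor.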 The conditions noted are these: P. falciparum 3D7 crude extract, LDH APAD/NBT absorbance; at 2 µM; stronger effect = higher value. For orientation: A counterscreen serves to expose hits that act by an unwanted route or on another target.

Experiment [4] in a line: inhibition of 3D7 malaria parasite growth – strain 3D7 (AID 2306).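 Note: 0% = DMSO wells and 100% = chloroquine plus artemisinin control wells.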 The conditions noted are these: P. falciparum 3D7 erythrocytic growth, LDH absorbance, 72 h; at 2 µM; stronger effect = higher value.
Experiment [5] addresses Calcium-dependent protein kinase 1 (Plasmodium falciparum (isolate 3D7)) (UniProt P62344). Kind of experiment: PfCDPK1 kinase inhibitors, biochemical, TCAMS library (AID 1159585; cut-off not given, nearly all actives have IC50 up to about 0.98 µM;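 note: inhibitors leave more ATP so luminescence rises with inhibition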). The conditions noted are these: recombinant PfCDPK1, Kinase-Glo ATP depletion luminescence.
For experiment [6], the target named is Plasmodium falciparum protein kinase 6 (PK6, PF3D7_1337100) (UniProt Q8IDW1). Kind of experiment: PfPK6 kinase inhibitors, biochemical, TCAMS library (AID 1159586). The note with it: recombinant PfPK6, Kinase-Glo ATP depletion luminescence. A general note: In Kinase-Glo more light means more ATP remaining.
The target in experiment [7] is Protein kinase 7 (PK7), Plasmodium falciparum 3D7 (PF3D7_0213400) (UniProt Q7YTF7). Kind of experiment: inhibition of Plasmodium PK7 catalytic activity – biochemical, TCAMS antimalarial set, Kinase-Glo luminescence (AID 1159587). The conditions noted are these: recombinant PfPK7, Kinase-Glo ATP depletion luminescence.
For experiment [8], the target named is Calcium-dependent protein kinase 4 (Plasmodium falciparum (isolate 3D7)) (UniProt Q8IBS5). The experiment can be described thus: PfCDPK4 kinase inhibitors, biochemical, TCAMS library (AID 1159588; cut-off not given, nearly all actives have IC50 up to about 0.91 µM). The conditions noted are these: recombinant PfCDPK4, Kinase-Glo ATP depletion luminescence.
Calcium-dependent protein kinase 4 (Plasmodium falciparum (isolate 3D7)), sequence (Q8IBS5 whole entry, looked up): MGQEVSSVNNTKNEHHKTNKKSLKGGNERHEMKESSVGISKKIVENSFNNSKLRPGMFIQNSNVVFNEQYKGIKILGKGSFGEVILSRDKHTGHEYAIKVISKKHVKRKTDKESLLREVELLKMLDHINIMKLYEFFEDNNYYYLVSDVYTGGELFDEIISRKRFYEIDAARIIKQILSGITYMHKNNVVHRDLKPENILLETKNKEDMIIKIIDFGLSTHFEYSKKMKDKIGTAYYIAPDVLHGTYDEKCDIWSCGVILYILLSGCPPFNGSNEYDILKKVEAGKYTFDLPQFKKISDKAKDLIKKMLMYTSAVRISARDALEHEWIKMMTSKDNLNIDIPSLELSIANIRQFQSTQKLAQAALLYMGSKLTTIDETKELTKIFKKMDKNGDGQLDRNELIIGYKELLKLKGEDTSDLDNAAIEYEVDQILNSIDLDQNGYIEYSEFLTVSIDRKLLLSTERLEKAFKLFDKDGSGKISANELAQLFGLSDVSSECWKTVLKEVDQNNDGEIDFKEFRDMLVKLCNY

L-lactate dehydrogenase (Plasmodium falciparum (isolate CDC / Honduras)), sequence (Q27743 whole entry, looked up): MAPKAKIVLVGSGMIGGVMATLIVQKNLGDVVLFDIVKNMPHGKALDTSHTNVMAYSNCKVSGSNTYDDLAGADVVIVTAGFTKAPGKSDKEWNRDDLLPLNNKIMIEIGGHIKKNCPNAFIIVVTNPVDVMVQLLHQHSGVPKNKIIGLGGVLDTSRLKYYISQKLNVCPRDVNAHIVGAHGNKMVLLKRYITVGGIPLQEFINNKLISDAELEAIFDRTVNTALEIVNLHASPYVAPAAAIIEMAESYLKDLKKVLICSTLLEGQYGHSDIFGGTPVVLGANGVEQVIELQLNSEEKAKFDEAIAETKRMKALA
Plasmodium falciparum protein kinase 6 (PK6, PF3D7_1337100), sequence (Q8IDW1 1-305): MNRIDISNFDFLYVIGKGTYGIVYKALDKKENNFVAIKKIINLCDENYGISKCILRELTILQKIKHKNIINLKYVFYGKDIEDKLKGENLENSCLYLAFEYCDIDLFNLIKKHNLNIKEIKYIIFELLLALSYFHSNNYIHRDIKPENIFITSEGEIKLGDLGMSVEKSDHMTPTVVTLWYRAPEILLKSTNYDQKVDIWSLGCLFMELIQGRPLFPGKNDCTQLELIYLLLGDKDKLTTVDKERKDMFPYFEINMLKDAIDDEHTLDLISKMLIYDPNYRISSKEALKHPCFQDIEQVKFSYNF
Protein kinase 7 (PK7), Plasmodium falciparum 3D7 (PF3D7_0213400), sequence (Q7YTF7 1-343): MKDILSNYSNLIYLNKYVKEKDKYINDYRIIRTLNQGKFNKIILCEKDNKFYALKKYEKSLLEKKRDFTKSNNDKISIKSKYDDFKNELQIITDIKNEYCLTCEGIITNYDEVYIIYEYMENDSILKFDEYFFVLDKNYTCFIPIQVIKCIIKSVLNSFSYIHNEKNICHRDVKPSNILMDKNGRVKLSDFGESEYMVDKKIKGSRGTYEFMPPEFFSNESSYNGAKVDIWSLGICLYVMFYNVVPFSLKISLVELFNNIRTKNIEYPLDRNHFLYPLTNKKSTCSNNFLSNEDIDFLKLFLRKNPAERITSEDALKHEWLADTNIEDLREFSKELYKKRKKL
Calcium-dependent protein kinase 1 (Plasmodium falciparum (isolate 3D7)), sequence (P62344 whole entry, looked up): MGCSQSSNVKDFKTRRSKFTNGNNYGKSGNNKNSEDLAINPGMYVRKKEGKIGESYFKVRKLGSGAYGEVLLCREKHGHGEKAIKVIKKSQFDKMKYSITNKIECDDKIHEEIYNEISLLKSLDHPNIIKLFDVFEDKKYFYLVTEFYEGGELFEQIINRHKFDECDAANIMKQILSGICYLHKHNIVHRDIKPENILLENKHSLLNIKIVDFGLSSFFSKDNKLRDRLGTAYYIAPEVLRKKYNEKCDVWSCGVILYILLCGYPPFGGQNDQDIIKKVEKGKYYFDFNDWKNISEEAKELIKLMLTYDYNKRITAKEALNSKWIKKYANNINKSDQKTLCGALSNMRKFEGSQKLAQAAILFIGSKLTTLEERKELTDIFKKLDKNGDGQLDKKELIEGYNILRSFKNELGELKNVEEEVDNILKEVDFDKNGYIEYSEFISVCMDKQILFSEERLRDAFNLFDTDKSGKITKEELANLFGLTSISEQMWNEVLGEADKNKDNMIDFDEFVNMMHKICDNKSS

What is called inhibition is the drop in the measured response relative to a control, in per cent. Take `COc1ccc(C2CNCc3c2cc(OC)c(OC)c3Cl)cc1` (centres undefined): the values for the growth inhibition in experiment [1] and in experiment [4] were 3% (inactive) and 98% (active), respectively. The inhibition in experiment [2] was 42% (inactive); in experiment [3] it was 2% (inactive). Besides, the outcome in experiment [5], in experiment [6], in experiment [7] and in experiment [8] was inactive.

On to `CC[C@H]1CN2CC[C@H]1C[C@H]2[C@H](O)c1cc(Cl)nc2ccc(OC)cc12`, for which the growth inhibition in experiment [1] is 92% (active); in experiment [4], 101% (active). Moreover, the inhibition was 0% (inactive) in experiment [2] and 2% (inactive) in experiment [3]. The outcome in experiment [5], in experiment [6], in experiment [7] and in experiment [8] was inactive.

Turning to `CCOC(C(=O)OCC1CCCN(C)C1)(c1ccccc1)c1ccccc1` (centres undefined), the values for the growth inhibition in experiment [1] and in experiment [4] were 3% (inactive) and 98% (active), respectively. For the same compound, the inhibition is 13% (inactive) in experiment [2] and 0% (inactive) in experiment [3]. For the same compound, the outcome in experiment [5], in experiment [6], in experiment [7] and in experiment [8] was inactive.

For `CC1(CCCCN2CC=C(c3c[nH]c4ccccc34)CC2)C(=O)Nc2ccccc21` (centres undefined), the growth inhibition is 90% (active) in experiment [1] and 94% (active) in experiment [4]. Also, the inhibition in experiment [2] is 3% (inactive); in experiment [3], 4% (inactive). The result in experiment [5], in experiment [6], in experiment [7] and in experiment [8] was inactive.

For the compound `Cn1nc(C(F)(F)F)cc1-c1ccc(C(=O)NC2CCC(CN3CCC(c4c[nH]c5ccccc45)CC3)CC2)s1` (centres undefined), the values for the growth inhibition in experiment [1] and in experiment [4] were 97% (active) and 101% (active), respectively. Further, the inhibition in experiment [2] is 45% (inactive); in experiment [3], -1% (inactive). Further, the result in experiment [5], in experiment [6], in experiment [7] and in experiment [8] was inactive.

In the case of `Cn1cc(CN2CCC(CCOC(c3ccccc3)c3ccccc3)CC2)cn1`, the figures for the growth inhibition in experiment [1] and in experiment [4] were 100% (active) and 99% (active), respectively. For the same compound, the results for the inhibition in experiment [2] and in experiment [3] were 27% (inactive) and -5% (inactive), respectively. In addition, the result in experiment [5], in experiment [6], in experiment [7] and in experiment [8] was inactive.

For the compound `CN1CC=C(c2c[nH]c3ccc(Oc4ccccc4)cc23)CC1`, the growth inhibition in experiment [1] and in experiment [4] was 98% (active) in each case. Further, the inhibition in experiment [2] is 40% (inactive); in experiment [3], -7% (inactive). Besides, the outcome in experiment [5], in experiment [6], in experiment [7] and in experiment [8] was inactive.

Turning to `O=C(C=Cc1ccccc1C(F)(F)F)NC1CCC(CN2CCC(c3c[nH]c4ccccc34)CC2)CC1` (centres undefined), the growth inhibition was 47% (inactive) and 90% (active) in experiment [1]; 102% (active) in experiment [4]. Moreover, the inhibition in experiment [2] was 47% (inactive) and 73% (active); in experiment [3], -1% (inactive) and 1% (inactive). Also, the result in experiment [5], in experiment [6], in experiment [7] and in experiment [8] was inactive.

As for `Cc1cccc(C(=O)Nc2ccnc(N(C)C3CCN(CC(C)C)CC3)c2)c1`, the growth inhibition in experiment [1] was 6% (inactive); in experiment [4] it was 95% (active). In addition, the inhibition in experiment [2] was 10% (inactive); in experiment [3], -2% (inactive). The result in experiment [5], in experiment [6], in experiment [7] and in experiment [8] was inactive.

With `CC(=O)Nc1ccc(CN2CCC(N(C)c3ccc(NC(=O)c4cccc(C)c4)cc3)CC2)cc1`, the growth inhibition in experiment [1] is 50% (active); in experiment [4], 91% (active). Besides, the results for the inhibition in experiment [2] and in experiment [3] were -7% (inactive) and -4% (inactive), respectively. The result in experiment [5], in experiment [6], in experiment [7] and in experiment [8] was inactive.

Regarding `COc1cccc(CN2CCC(CCOC(c3ccccc3)c3ccccc3)CC2)c1O`, the growth inhibition was 99% (active) in experiment [1] and 97% (active) in experiment [4]. In addition, the inhibition in experiment [2] was 33% (inactive); in experiment [3], 3% (inactive). Also, the result in experiment [5], in experiment [6], in experiment [7] and in experiment [8] was inactive.

For the compound `Cc1ccc(C[C@@H](C)NC[C@H](O)c2cccc(C(F)(F)F)c2)cc1`, the growth inhibition in experiment [1] was 79% (active) and 97% (active); in experiment [4], 101% (active) and 99% (active). In addition, the inhibition in experiment [2] is 10% (inactive) and 6% (inactive); in experiment [3], -4% (inactive) and 1% (inactive). Further, the result in experiment [5], in experiment [6], in experiment [7] and in experiment [8] was inactive.

In the case of `CN1CC=C(C=Cc2c[nH]c3ccccc23)CC1`, the values for the growth inhibition in experiment [1] and in experiment [4] were 64% (active) and 86% (active), respectively. In addition, the figures for the inhibition in experiment [2] and in experiment [3] were 14% (inactive) and -1% (inactive), respectively. For the same compound, the outcome in experiment [5], in experiment [6], in experiment [7] and in experiment [8] was inactive.

`O=C(/C=C/c1cc(C(F)(F)F)ccc1F)N1CCC(CN2CCC(c3c[nH]c4ccccc34)CC2)CC1`: the growth inhibition was 14% (inactive) in experiment [1] and 96% (active) in experiment [4]. Also, the values for the inhibition in experiment [2] and in experiment [3] were 22% (inactive) and -1% (inactive), respectively. Also, the outcome in experiment [5], in experiment [6], in experiment [7] and in experiment [8] was inactive.

In the case of `CCCCCc1cc(O)c2c3c(c(=O)oc2c1)CN(C)CC3`, the growth inhibition in experiment [1] is 99% (active); in experiment [4] it was 101% (active). For the same compound, the inhibition in experiment [2] and in experiment [3] was 4% (inactive) each time. Moreover, the result in experiment [5], in experiment [6], in experiment [7] and in experiment [8] was inactive.

For the compound `Cc1cc(N(C)C2CCN(C)CC2)nc(Nc2ccc(Cl)cc2)n1`, the growth inhibition in experiment [1] is 90% (active); in experiment [4], 98% (active). Besides, the inhibition in experiment [2] is 15% (inactive); in experiment [3], -6% (inactive). For the same compound, the result in experiment [5], in experiment [6], in experiment [7] and in experiment [8] was inactive.

As to `O=C(NC1CCC(CN2CCC(c3c[nH]c4ccccc34)CC2)CC1)c1csc(-c2ccc(C(F)(F)F)cc2Cl)n1` (centres undefined), the growth inhibition in experiment [1] was 75% (active); in experiment [4] it was 99% (active). In addition, the inhibition in experiment [2] is 32% (inactive); in experiment [3], -3% (inactive). Further, the result in experiment [5], in experiment [6], in experiment [7] and in experiment [8] was inactive.

With `CC1(C)CCCN(C(=O)Cc2ccc3c(c2)CCCC3)C1CN1CC=CC1` (centres undefined), the figures for the growth inhibition in experiment [1] and in experiment [4] were 1% (inactive) and 98% (active), respectively. Besides, the inhibition is -3% (inactive) in experiment [2] and -1% (inactive) in experiment [3]. Further, the result in experiment [5], in experiment [6], in experiment [7] and in experiment [8] was inactive.

Source of the values: PubChem BioAssay.
